The target of one experiment is Albumin (Bos taurus) (UniProt P02769). The experiment is described as follows: compounds binding labelled BSA control protein – biochemical, small-molecule microarray, Alexa647 label, 635/667 nm fluorescence, artefact control for SMM control protein annotation, profiling panel (AID 1118).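 Note: score merges 667 nm emission intensity and signal-to-noise per printed compound spot.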 As to conditions: BSA-A647 binding, fluorescence 635 nm, higher = more signal.
A short description of experiment [1]: probe aXIP binding to arrayed compounds – biochemical, NeuroSMM set, 635/667 nm fluorescence, primary screen (AID 1119).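 Note: probe is the protein aXip251-270 applied at 1 µg/mL to compound-printed slides; binding of probe to printed compounds measured as 667 nm fluorescence plus signal to noise.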 To be noted: small-molecule microarray, higher = more signal, called active from +8 up or from −8 down.
A short description of experiment [2]: probe aNOTCH3 binding on compound microarray – biochemical, small-molecule microarray, 635/667 nm fluorescence, primary screen (AID 1120).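 Note: probe is a biotin-tagged antibody raised against NOTCH3 rather than NOTCH3 protein; score merges spot fluorescence near 667 nm with spot signal to noise.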 As to conditions: higher = more signal.
Experiment [3] is described as follows: probe aNOTCH2 binding on compound microarray – biochemical, small-molecule microarray, 635/667 nm fluorescence, primary screen (AID 1121).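 Note: score merges feature fluorescence read at 667 nm with its signal to noise.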 To be noted: higher = more signal.
The target in experiment [4] is Carbonic anhydrase 2 (Homo sapiens) (UniProt P00918). The experiment is described as follows: compounds binding carbonic anhydrase 2 – biochemical, small-molecule microarray, Alexa647-labelled CAII, profiling panel (AID 1122). As to conditions: CAII-A647 binding fluorescence, higher = more signal.
Experiment [5] can be described thus: COS7 lysate on small-molecule microarray, probe aHis, 635 nm (AID 1123).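 Note: z-score combines 667nm fluorescence intensity with signal-to-noise per printed compound spot.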 As to conditions: COS7 cell lysate, fluorescence, higher = more signal.
Experiment [6] in a line: probe aLAP1 signal on lysate-treated microarray – cell lysate, small-molecule microarray, COS7 lysate, primary screen (AID 1124).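 Note: lysate comes from COS7 cells expressing LAP1 and is applied at 0.3 µg/mL; score merges spot fluorescence near 667 nm with signal-to-noise over triplicate slides.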 To be noted: probe aLAP1, fluorescence, higher = more signal.
A further experiment relates to Sam68 (KHDRBS1). The experiment is described as follows: compounds binding KHDRBS1 protein – biochemical, small-molecule microarray, 635 nm fluorescence, primary screen (AID 1125).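 Note: score merges 667 nm channel intensity with signal to noise over triplicate slides.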 To be noted: higher = more signal.
Experiment [7] concerns Chordin-like protein 2 (CHRDL2). The experiment is described as follows: compounds binding chordin-like 2 – biochemical, small-molecule microarray, 635 nm fluorescence, primary screen (AID 1126).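 Note: printed compound slides probed with Chrdl2 protein at 4 µg/mL for 1 h at 4 C; score merges 667 nm emission intensity with signal to noise over three replicate slides.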 As to conditions: fluorescence 635 nm, higher = more signal.
The target in experiment [8] is Concanavalin-A (Canavalia ensiformis) (UniProt P02866). Kind of experiment: compounds binding concanavalin A lectin – biochemical, small-molecule microarray, Alexa647 label, 635 nm, artefact control for SMM control protein annotation, primary screen (AID 1127).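 Note: z combines 667 nm emission intensity with signal-to-noise across three replicate slides.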 To be noted: ConA-A647 binding fluorescence, higher = more signal.
Sequence of Concanavalin-A (Canavalia ensiformis) (P02866 whole entry, looked up): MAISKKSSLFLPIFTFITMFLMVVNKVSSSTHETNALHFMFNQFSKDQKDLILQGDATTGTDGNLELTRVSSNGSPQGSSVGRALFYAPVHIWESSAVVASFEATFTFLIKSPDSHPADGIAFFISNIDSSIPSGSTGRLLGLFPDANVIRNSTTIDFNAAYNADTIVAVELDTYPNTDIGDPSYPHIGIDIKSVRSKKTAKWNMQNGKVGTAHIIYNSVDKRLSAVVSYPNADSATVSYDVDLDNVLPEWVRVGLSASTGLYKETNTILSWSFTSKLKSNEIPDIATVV
Experiment [9] in a line: compounds binding Alexa647 anti-His antibody – biochemical, small-molecule microarray, 635 nm fluorescence, artefact control for SMM control protein annotation, primary screen (AID 1128).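 Note: score merges feature fluorescence with signal-to-noise for each printed compound spot.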 To be noted: higher = more signal.
Experiment [10] concerns Human papillomavirus type 1a E7 protein (residues 1-88). Kind of experiment: HPV1a E7 small-molecule binders, primary screen, biochemical, small-molecule microarray, residues 1-88, 635 nm (AID 1129). To be noted: small-molecule microarray binding, fluorescence 635 nm; higher = more signal.
Experiment [11] concerns the target Focal adhesion kinase 1 (Homo sapiens) (UniProt Q05397). The experiment is described as follows: PTK2 protein binding on printed compound slides – biochemical, small-molecule microarray, 635/667 nm fluorescence, BSA, DTT, primary screen (AID 1130).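 Note: composite of spot emission at 667 nm and signal to noise over triplicate slides.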 To be noted: 635 nm fluorescence, higher = more signal.
Experiment [12] deals with Fibrinogen (Alexa647-labelled). Kind of experiment: Alexa647-fibrinogen binding to printed small molecules – biochemical, small-molecule microarray, 635/667 nm fluorescence, artefact control for SMM control-protein annotation, profiling panel (AID 1131).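 Note: z-score merges 667 nm fluorescence with per-spot signal-to-noise over triplicate slides.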 As to conditions: fibrinogen-A647 binding fluorescence, higher = more signal.
Experiment [13] concerns the target Follistatin (Homo sapiens) (UniProt P19883). Kind of experiment: FST protein binding to printed compounds – biochemical, small-molecule microarray, 635/667 nm fluorescence, primary screen (AID 1132). As to conditions: 635 nm fluorescence, higher = more signal.
For experiment [14], the target named is Fibroblast growth factor 2 (Homo sapiens) (UniProt P09038). The experiment is described as follows: basic fibroblast growth factor binding to printed compounds – biochemical, small-molecule microarray, 635/667 nm fluorescence, primary screen (AID 1133). As to conditions: FGF2, fluorescence 635/667, higher = more signal.
Sequence of Fibroblast growth factor 2 (Homo sapiens) (P09038 whole entry, looked up): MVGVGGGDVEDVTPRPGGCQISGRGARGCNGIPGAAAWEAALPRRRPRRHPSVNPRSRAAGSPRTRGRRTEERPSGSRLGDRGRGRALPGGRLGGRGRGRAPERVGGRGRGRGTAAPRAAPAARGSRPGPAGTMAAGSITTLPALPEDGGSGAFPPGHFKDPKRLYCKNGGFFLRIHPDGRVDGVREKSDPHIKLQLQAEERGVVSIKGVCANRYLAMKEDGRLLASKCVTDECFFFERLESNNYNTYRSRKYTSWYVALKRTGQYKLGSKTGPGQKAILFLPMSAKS
Experiment [15] can be described thus: JC-1 mitochondrial potential readout, lung cancer cells – cell-based, A549, JC-1 fluorescence, basal, 24 h, 100 nL, profiling panel (AID 1138).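 Note: A549 lung adenocarcinoma cells under basal conditions with no added stimulus; test concentration not given here.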 As to conditions: higher = more signal.
In the next experiment the test system is Lefty1. The experiment is described as follows: Lefty1 protein binding to printed compounds – biochemical, small-molecule microarray, 635/667 nm fluorescence, primary screen (AID 1139). As to conditions: fluorescence 635/667, higher = more signal.
Experiment [16] has as its system wheat germ agglutinin (Triticum aestivum), Alexa647-labelled. The experiment is described as follows: Alexa647-WGA lectin binding to printed small molecules – biochemical, small-molecule microarray, 635/667 nm fluorescence, artefact control for SMM control-protein annotation, profiling panel (AID 1140).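 Note: score merges 667 nm feature emission with signal to noise over triplicate slides.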 To be noted: WGA-A647 binding, 635 nm fluorescence, higher = more signal.

Experiment [17] deals with Luciferin 4-monooxygenase (Photinus pyralis) (UniProt P08659). The experiment is described as follows: inhibition of purified Photinus pyralis luciferase – biochemical, luminescence, purified enzyme, 2006 set, primary screen (AID 1141).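 Note: cell-free assay with purified firefly luciferase at 100 ng per well in PBS; test concentration not given here.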 To be noted: purified firefly luciferase, SteadyGlo luminescence, 30 min; higher = more signal, called active from +8 up or from −8 down.
Sequence of Luciferin 4-monooxygenase (Photinus pyralis) (P08659 whole entry, looked up): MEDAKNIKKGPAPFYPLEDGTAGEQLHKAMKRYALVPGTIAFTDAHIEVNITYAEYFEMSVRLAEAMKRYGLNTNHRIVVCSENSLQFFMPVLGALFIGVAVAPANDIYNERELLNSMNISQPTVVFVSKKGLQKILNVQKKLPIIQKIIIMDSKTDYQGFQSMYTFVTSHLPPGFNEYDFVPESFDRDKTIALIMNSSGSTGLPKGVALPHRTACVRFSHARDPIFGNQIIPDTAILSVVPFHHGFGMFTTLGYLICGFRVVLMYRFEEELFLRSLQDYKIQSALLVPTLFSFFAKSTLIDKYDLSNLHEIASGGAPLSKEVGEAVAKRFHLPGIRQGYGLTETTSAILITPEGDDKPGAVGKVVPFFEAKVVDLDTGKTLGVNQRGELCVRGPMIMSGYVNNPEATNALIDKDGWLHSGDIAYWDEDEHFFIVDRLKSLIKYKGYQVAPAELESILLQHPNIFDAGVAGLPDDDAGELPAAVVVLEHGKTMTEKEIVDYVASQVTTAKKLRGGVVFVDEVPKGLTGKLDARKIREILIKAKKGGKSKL

Active and inactive are the calls of the source.

Sequence of Follistatin (Homo sapiens) (P19883 whole entry, looked up): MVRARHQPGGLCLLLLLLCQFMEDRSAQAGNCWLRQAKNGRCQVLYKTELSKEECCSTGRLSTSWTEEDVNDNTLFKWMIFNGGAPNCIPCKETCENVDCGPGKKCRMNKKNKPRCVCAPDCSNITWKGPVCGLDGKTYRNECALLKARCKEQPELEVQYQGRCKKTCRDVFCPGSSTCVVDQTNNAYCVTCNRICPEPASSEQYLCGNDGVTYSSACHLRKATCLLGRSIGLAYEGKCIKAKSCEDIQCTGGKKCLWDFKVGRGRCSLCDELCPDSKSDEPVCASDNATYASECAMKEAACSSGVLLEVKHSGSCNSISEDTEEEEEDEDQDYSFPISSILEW
Sequence of Focal adhesion kinase 1 (Homo sapiens) (Q05397 whole entry, looked up): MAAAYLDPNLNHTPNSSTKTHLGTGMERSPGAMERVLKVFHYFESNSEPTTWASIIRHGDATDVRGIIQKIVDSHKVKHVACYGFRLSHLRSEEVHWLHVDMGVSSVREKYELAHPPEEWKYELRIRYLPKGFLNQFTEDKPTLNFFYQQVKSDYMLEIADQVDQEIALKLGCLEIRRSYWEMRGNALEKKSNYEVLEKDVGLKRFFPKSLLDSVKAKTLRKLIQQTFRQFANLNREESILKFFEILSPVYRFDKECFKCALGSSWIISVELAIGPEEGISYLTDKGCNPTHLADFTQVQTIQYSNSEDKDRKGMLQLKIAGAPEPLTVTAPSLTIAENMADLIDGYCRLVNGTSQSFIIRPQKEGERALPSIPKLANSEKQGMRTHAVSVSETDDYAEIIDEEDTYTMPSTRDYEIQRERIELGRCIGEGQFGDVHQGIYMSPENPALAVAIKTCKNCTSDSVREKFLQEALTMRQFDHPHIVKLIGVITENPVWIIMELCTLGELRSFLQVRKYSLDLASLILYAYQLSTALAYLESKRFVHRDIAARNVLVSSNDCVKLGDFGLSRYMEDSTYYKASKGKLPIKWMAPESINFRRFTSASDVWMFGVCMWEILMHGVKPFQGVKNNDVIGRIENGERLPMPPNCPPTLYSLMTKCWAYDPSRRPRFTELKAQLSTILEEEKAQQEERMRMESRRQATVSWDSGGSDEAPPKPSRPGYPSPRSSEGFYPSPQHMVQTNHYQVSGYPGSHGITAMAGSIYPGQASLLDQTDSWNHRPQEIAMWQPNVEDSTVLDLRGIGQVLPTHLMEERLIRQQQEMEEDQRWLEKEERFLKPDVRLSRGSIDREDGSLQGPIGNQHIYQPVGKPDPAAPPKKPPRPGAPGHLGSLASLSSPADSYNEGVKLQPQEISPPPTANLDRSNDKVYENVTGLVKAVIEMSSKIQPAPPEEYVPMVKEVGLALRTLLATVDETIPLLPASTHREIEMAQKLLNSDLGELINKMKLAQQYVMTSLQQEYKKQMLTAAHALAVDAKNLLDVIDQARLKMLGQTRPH
Sequence of Albumin (Bos taurus) (P02769 whole entry, looked up): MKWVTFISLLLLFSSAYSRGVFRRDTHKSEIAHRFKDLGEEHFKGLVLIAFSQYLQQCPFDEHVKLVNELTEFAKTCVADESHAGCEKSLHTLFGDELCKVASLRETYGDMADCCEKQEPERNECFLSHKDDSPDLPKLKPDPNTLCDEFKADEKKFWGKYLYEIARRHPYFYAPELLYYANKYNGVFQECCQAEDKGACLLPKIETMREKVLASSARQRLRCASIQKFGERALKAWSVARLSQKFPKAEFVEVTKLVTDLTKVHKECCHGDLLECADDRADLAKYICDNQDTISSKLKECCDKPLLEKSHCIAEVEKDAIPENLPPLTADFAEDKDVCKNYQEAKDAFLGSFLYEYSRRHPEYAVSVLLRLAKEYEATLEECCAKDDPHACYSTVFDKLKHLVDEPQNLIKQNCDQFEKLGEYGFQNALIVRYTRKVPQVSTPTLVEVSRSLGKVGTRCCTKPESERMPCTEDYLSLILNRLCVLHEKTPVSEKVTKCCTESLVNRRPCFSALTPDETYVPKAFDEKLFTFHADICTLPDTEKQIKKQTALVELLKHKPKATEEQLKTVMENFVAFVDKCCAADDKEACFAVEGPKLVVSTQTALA

For `C[C@]12C(=O)N(CCO)[C@@H]3C(=O)N(c4ccc(Cl)cc4)CC=CC31O[C@@H]1/C=C\CCCOC(=O)C12` (stereo not given in full), the composite z-score in the experiment with Albumin (Bos taurus) was 0.575; in experiment [2], -0.183; in experiment [3] it was -0.0798; in experiment [4], 0.883; in experiment [5], -0.485; in experiment [6] it was -0.0785. The composite z-score in the experiment on Sam68 (KHDRBS1) is -0.0284; in [7], -1.62; in experiment [8], -0.263; in experiment [9], -0.415; in experiment [10], -0.639; in [11], -0.422. Further, the composite z-score in [12] was -0.333; in experiment [13], -0.178; in [14], -0.711; in the experiment on Lefty1, -0.185; in [16] it was -0.839. For the same compound, the composite Z-score in experiment [1] is 0.0414 (inactive). In addition, the z-score in [15] was -0.574; in [17], -0.0708 (inactive).

For `O=C1C2C=CC(C(O)C3CC=CCC3)N(Nc3ccc([N+](=O)[O-])cc3)C2C(=O)N1c1ccccc1` (stereo not given), the composite z-score with Albumin (Bos taurus) came to 0.82; in experiment [2], 0.749; in [3], 0.326; in [4], 0.693; in experiment [5], 2.5; in experiment [6], 1.21. In addition, the composite z-score was 1.33 in the experiment on Sam68 (KHDRBS1); 0.729 in experiment [7]; 1.07 in experiment [8]; 2.2 in experiment [9]; 1.2 in experiment [10]; 0.876 in experiment [11]. Further, the composite z-score in [12] came out at 0.994; in [13], 1.36; in experiment [14], 0.0341; in the experiment with Lefty1 it was 0.307; in experiment [16], 0.862. Moreover, the composite Z-score in experiment [1] is 0.626 (inactive). Besides, the values for the z-score in experiment [15] and in experiment [17] were -0.861 and 0.83 (inactive), respectively.

As for `C=CCNC(=O)[C@H]1[C@@H]2C(=O)O[C@@H](c3ccccc3)[C@@H](c3ccccc3)N2[C@@H](c2ccc(OCCO)cc2)[C@]12C(=O)N(C(=O)OCCOC)c1ccc(C#CCC(C(=O)OC)C(=O)OC)cc12`, the composite z-score in the experiment with Albumin (Bos taurus) was found to be 0.738; in experiment [2], 0.327; in experiment [3], 0.0654; in experiment [4] it was 0.702; in [5], 2.67; in [6], 1.44. For the same compound, the composite z-score in the experiment with Sam68 (KHDRBS1) worked out at 1.16; in experiment [7], 0.6; in experiment [8], 1.12; in experiment [9], 0.302; in experiment [10], 1.2; in experiment [11], 0.227. Moreover, the composite z-score was 0.94 in [12]; 1.27 in experiment [13]; 0.252 in experiment [14]; 1.27 in the experiment with Lefty1; 1.26 in [16]. For the same compound, the composite Z-score in [1] was 0.245 (inactive). Further, the z-score in experiment [15] was -0.933; in experiment [17] it was -0.515 (inactive).

On to `C=CCNC(=O)[C@@H]1[C@H]2C(=O)O[C@H](c3ccccc3)[C@H](c3ccccc3)N2[C@H](c2ccc(O)cc2)[C@@]12C(=O)Nc1ccc(C#CC3=CCCCC3)cc12`, for which the composite z-score with Albumin (Bos taurus) is 0.543; in experiment [2] it was 1.22; in experiment [3], -0.0857; in [4], 0.676; in experiment [5] it was 1.69; in [6], 1.24. For the same compound, the composite z-score was determined as 1.32 in the experiment on Sam68 (KHDRBS1); 0.334 in [7]; 1.04 in experiment [8]; 0.844 in experiment [9]; 1.18 in experiment [10]; 0.721 in experiment [11]. Also, the composite z-score in experiment [12] came out at 0.668; in [13], 1.24; in [14], 0.494; with Lefty1, 1.43; in experiment [16], 1.06. The composite Z-score in [1] was 0.986 (inactive). The z-score in [15] was 0.22; in [17] it was -0.806 (inactive).

As to `CCCCN1CC=CC23O[C@@H]4C=CCCOC(=O)C4[C@H]2C(=O)N(CCO)[C@@H]3C1=O` (stereo not given in full), the composite z-score in the experiment with Albumin (Bos taurus) is 0.0656; in experiment [2], -0.246; in experiment [3], -0.109; in [4], 0.79; in experiment [5], -1.36; in [6] it was 1.94. The composite z-score was -0.33 in the experiment on Sam68 (KHDRBS1); -0.418 in [7]; -0.0932 in [8]; -1.17 in experiment [9]; -0.513 in [10]; -0.634 in experiment [11]. Moreover, the composite z-score in [12] is 0.213; in [13], 0.407; in experiment [14], 1.79; with Lefty1, -0.614; in experiment [16], -0.0481. Besides, the composite Z-score in [1] was -0.535 (inactive). For the same compound, the z-score in experiment [15] was -0.9; in experiment [17], 0.421 (inactive).

(Values after PubChem BioAssay.)
